PubChem BioAssay (NCI)
This is part of a sample that, as a whole, favours compounds with a hit. Of some 83,000 tested, about 20% had one in any assay.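 Interpretation: 100, growth as untreated; towards 0, rising growth inhibition; 0, no net growth; 0 to -100, cell death. Compounds scoring below 10 were considered active.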 A number with no mark means an inactive call. Active and inactive are the calls of the source.

System: HL-60(TB) leukemia
Assay: NCI-60 one-dose screen, 48 h (100 = growth as untreated, 0 = no growth, -100 = all killed)
Conditions: 10 µM unless noted

| Structure (SMILES) | growth |
| --- | --- |
| COc1cc(C)cc2oc3oc(=N)c(C(=O)c4ccccc4)cc3c(=O)c12 | 112% |
| COc1ccc(C2=Nc3c(N)nc(N)nc3NC(c3cccc(Nc4ccnc5cc(C(F)(F)F)ccc45)c3)C2)cc1 (stereo unspecified) | 81.6% |
| N=C(N)c1ccc(-c2ccc(-c3cccs3)s2)nc1 | -32.1% (active) |
| CCOC(=O)c1ccc(NCCC(=O)O)cc1 | 96.4% |
| O=C1c2c(c3c4cc(Br)ccc4[nH]c3c3ccc4ccccc4c23)C(=O)N1O | 116% |
| Cc1oc2nc[nH]c(=O)c2c1C(=O)/C=C/c1ccc(Br)cc1 | -4.98% (active) |
| Oc1ccc(C2OCCO2)c2cccnc12 | 15.8% |
| COc1cc2c(cc1OC)C(=O)OC2 | 156% |
| COc1cc(/C=C2\C(=O)N(CCCCn3c4ccccc4c(=O)c4ccccc43)c3ccccc32)cc(OC)c1O | 53.5% |
| CC(=O)OC/C(C)=C\CC(C)COC(C)=O (stereo unspecified) | 101% |
| CC(=O)O[C@H]1CC[C@@]2(C)C(=CC[C@@H]3[C@@H]2CC[C@]2(C)C(Cl)=C(c4nc5ccc(Cl)cn5c4NC(C)(C)C)C[C@@H]32)C1 | 91.9% |
| Nc1ncnc2[nH]ncc12 | 3.02% (active) |
| COc1cccc(Cc2cc(-c3ccccc3)nn(CC(=O)c3ccccc3)c2=O)c1 | 69.4% |
| Cc1ccc([P+](Cc2ccc([N+](=O)[O-])cc2)(c2ccc(C)cc2)c2ccc(C)cc2)cc1 | -43.8% (active) |
| COc1ccc(CCN2CCCn3c2nc2ccccc2c3=O)cc1 | -5.2% (active) |
| O=c1c2cc(F)ccc2sc2c(NCCN3CCCC3)nc3ccccc3c12 | 91.9% |
| N#Cc1c(Nc2cccc(Cl)c2)sc(C(=O)c2cc3cc(Cl)ccc3o2)c1N | 92.9% |
| CCCCn1c2cc(OCc3cn(-c4ccc(Cl)cc4)nn3)ccc2c2ccnc(C)c21 | -46.5% (active) |
| N=C(N)c1ccc(-c2ccc(-c3ccc(Cl)cc3)s2)s1 | -58.6% (active) |
| COc1ccc(-c2nc(-c3nc4ccc(OC)cc4[nH]3)cc3c2[nH]c2ccccc23)cc1 | 34.7% |
| COc1ccc(OC)c(N(CCN2C(=O)c3ccccc3C2=O)C(=O)CCl)c1 | -63.3% (active) |
| Clc1cc(Cl)cc(Nc2ccc3c(OCCCN4CCOCC4)cccc3n2)c1 | 50.5% |
| NCCCN | 98.8% |
| CC(C)(C)C(=O)OCOP(=O)(OCOC(=O)C(C)(C)C)C1CCCN(OC(=O)c2ccccc2)C1=O (stereo unspecified) | 35.1% |
| COCCOc1cc2ncnc(N3CCN(c4cc(S(C)(=O)=O)c(C)cc4Cl)CC3)c2cc1OCCOC | 97.4% |
| Clc1nc(-c2ccccn2)nc2sc3c(c12)CCCCCC3 | 96% |
